# Assay results published in article PMC7862700, “An all-to-all approach to the identification of sequence-specific readers for epigenetic DNA modifications on cytosine”.
# Assays:
# Test in all cases: DAPPL (digital affinity profiling via proximity ligation, sequencing); 10 mM Tris-HCl pH 7.5, 50 mM NaCl, 1 mM DTT, 4% glycerol, room temperature, 30 min; GST-TFs on glutathione beads, 16-mer random dsDNA library, 0.1% formaldehyde crosslink after washing; high values mean tight binding
# [1] = molecular target: T1, FEV (Homo sapiens, UniProt Q99581 1-238); settings: protein: recombinant; tags: N-terminal GST; dsDNA, one strand shown
# T1 sequence: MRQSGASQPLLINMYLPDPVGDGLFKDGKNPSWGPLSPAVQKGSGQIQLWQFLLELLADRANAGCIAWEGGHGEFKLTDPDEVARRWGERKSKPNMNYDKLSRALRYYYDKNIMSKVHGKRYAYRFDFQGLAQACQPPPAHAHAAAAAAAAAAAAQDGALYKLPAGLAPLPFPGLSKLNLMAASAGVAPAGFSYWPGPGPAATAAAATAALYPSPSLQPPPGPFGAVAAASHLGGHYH
# Summary of the method: (§1)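 Human transcription factors fused to GST were expressed in yeast, captured on glutathione beads, given DNA barcodes and pooled with a GST-only negative control. Pools were incubated with 200 nmole of a 16-mer random double-stranded DNA library in Tris/NaCl/DTT/glycerol buffer at room temperature for 30 min. They were then washed, crosslinked with 0.1% formaldehyde, proximity-ligated (BsaI/T4 ligase, 1 h, 37 °C), PCR-amplified and sequenced on an Illumina NextSeq500. Binding signal is each 6-mer's read frequency for a factor divided by its frequency for the GST control.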
# [2] = molecular target: ETV5 (Homo sapiens, UniProt P41161 1-510); settings: protein: recombinant; tags: N-terminal GST; dsDNA, one strand shown
# Summary of the method: as §1
# [3] = molecular target: HSF1 (Homo sapiens, UniProt Q00613 1-529); settings: protein: recombinant; tags: N-terminal GST; chain copies: 3; dsDNA, one strand shown
# Summary of the method: as §1
# [4] = molecular target: T2, SPIC (Homo sapiens, UniProt Q8N5J4 1-248); settings: protein: recombinant; tags: N-terminal GST; dsDNA, one strand shown
# T2 sequence: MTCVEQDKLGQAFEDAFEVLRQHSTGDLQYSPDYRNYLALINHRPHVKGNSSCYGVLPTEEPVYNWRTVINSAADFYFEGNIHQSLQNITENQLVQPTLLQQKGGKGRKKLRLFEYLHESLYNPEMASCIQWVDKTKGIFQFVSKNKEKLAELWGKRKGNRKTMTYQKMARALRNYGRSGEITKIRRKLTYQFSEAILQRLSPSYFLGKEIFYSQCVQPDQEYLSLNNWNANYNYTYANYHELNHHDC
# Summary of the method: as §1
# [5] = molecular target: ELF4 (Homo sapiens, UniProt Q99607 1-663); settings: protein: recombinant; tags: N-terminal GST; dsDNA, one strand shown
# Summary of the method: as §1
# [6] = molecular target: T3, ELK4 (Homo sapiens, UniProt P28324-2 1-405); settings: protein: recombinant; tags: N-terminal GST; dsDNA, one strand shown
# T3 sequence: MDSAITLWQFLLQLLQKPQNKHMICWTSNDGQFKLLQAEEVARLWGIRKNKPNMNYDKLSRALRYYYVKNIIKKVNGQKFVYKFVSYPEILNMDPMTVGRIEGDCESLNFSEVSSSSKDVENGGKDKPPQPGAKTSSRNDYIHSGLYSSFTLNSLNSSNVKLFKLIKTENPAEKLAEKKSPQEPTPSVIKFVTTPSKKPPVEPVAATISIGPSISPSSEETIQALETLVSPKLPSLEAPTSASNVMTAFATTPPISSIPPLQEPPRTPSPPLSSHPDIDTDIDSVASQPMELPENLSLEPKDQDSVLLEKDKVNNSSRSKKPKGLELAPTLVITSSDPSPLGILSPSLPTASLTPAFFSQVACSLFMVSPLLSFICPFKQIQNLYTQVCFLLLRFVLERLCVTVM
# Summary of the method: as §1
# [7] = molecular target: T4, ETV2 (Homo sapiens, UniProt O00321 1-342); settings: protein: recombinant; tags: N-terminal GST; dsDNA, one strand shown
# T4 sequence: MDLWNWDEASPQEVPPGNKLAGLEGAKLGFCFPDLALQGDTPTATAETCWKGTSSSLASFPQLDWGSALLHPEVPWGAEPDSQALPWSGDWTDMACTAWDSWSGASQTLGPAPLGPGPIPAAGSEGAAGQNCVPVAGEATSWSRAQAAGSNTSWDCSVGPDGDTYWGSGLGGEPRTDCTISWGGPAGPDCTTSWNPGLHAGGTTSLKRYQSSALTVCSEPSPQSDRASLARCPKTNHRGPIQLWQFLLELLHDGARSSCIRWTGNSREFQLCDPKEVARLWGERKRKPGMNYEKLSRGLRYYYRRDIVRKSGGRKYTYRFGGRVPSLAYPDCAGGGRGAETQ
# Summary of the method: as §1
# [8] = molecular target: T5, ELF3 (Homo sapiens, UniProt P78545 1-371); settings: protein: recombinant; tags: N-terminal GST; dsDNA, one strand shown
# T5 sequence: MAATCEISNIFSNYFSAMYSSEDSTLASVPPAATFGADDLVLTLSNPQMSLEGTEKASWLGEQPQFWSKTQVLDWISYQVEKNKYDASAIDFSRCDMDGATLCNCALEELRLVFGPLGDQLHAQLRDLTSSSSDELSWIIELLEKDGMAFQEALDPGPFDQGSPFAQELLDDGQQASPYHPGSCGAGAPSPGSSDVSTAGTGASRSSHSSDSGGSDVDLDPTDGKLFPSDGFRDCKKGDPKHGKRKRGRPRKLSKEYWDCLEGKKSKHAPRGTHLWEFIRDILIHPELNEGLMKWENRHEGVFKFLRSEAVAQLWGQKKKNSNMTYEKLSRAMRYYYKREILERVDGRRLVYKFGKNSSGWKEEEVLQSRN
# Summary of the method: as §1
# [9] = molecular target: CRX (Homo sapiens, UniProt O43186 1-299); settings: protein: recombinant; tags: N-terminal GST; dsDNA, one strand shown
# Summary of the method: as §1
# [10] = molecular target: ETV1 (Homo sapiens, UniProt P50549 1-477); settings: protein: recombinant; tags: N-terminal GST; dsDNA, one strand shown
# Summary of the method: as §1
# [11] = molecular target: T6, ERF (Homo sapiens, UniProt P50548 1-548); settings: protein: recombinant; tags: N-terminal GST; dsDNA, one strand shown
# T6 sequence: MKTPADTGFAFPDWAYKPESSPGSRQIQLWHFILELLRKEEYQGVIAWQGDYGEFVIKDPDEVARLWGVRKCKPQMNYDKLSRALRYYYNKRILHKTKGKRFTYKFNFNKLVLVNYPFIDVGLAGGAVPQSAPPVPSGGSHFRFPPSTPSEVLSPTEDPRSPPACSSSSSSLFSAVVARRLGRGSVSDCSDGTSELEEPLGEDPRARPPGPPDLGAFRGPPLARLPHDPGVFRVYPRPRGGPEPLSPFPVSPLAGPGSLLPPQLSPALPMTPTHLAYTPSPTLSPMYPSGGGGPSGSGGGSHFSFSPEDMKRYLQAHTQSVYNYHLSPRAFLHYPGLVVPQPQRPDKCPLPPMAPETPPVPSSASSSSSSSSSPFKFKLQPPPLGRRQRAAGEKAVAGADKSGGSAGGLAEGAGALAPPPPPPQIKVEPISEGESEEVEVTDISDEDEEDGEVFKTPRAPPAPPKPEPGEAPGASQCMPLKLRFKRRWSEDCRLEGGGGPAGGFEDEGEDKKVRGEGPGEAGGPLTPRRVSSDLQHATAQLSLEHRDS
# Summary of the method: as §1
# [12] = molecular target: T7, ETV3L (Homo sapiens, UniProt Q6ZN32 1-361); settings: protein: recombinant; tags: N-terminal GST; dsDNA, one strand shown
# T7 sequence: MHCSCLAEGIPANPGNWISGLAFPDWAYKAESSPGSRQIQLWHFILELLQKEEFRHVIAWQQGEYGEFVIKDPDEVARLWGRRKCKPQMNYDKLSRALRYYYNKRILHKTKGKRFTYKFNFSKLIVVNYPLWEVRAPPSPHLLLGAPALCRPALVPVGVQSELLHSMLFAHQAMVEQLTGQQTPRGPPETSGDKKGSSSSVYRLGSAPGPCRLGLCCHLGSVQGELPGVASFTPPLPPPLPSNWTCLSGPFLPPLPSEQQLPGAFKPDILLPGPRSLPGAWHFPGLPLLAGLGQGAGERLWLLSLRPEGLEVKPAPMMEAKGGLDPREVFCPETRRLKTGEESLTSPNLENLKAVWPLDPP
# Summary of the method: as §1
# [13] = molecular target: T8, ETS2 (Homo sapiens, UniProt P15036 1-469); settings: protein: recombinant; tags: N-terminal GST; dsDNA, one strand shown
# T8 sequence: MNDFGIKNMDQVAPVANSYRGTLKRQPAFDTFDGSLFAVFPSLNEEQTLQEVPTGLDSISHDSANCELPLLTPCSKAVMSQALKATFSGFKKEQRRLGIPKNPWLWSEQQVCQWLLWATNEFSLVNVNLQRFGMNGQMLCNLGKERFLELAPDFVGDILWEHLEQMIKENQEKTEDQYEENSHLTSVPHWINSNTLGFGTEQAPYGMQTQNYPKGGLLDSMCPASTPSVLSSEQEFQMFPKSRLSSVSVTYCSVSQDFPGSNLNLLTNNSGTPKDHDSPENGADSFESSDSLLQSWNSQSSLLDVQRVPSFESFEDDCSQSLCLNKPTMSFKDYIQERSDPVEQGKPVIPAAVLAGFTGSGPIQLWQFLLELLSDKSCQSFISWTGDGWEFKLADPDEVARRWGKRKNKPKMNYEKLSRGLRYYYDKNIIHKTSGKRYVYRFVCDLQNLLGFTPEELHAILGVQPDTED
# Summary of the method: as §1
# [14] = molecular target: T9, SPDEF (Homo sapiens, UniProt O95238 1-335); settings: protein: recombinant; tags: N-terminal GST; dsDNA, one strand shown
# T9 sequence: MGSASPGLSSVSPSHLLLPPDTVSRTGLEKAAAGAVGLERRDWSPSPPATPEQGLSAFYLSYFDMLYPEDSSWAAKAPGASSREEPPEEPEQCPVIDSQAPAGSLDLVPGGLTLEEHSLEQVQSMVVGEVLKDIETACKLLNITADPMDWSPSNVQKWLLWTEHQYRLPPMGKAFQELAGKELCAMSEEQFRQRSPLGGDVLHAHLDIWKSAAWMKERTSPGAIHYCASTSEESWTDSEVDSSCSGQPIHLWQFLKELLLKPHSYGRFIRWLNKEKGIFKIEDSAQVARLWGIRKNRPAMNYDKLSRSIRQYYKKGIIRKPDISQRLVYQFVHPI
# Summary of the method: as §1
# [15] = molecular target: T10, ETV7 (Homo sapiens, UniProt Q9Y603 1-341); settings: protein: recombinant; tags: N-terminal GST; dsDNA, one strand shown
# T10 sequence: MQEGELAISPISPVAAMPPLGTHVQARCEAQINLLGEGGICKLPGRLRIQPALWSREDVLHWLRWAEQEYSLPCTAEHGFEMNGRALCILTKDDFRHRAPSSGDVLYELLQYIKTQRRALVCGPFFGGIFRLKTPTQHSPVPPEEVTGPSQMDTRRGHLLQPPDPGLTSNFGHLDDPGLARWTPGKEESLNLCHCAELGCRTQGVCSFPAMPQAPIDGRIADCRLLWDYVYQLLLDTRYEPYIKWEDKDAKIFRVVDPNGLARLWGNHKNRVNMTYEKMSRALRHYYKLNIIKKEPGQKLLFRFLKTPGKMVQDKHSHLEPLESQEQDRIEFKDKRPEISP
# Summary of the method: as §1
# [16] = molecular target: T11, ELF5 (Homo sapiens, UniProt Q9UKW6-2 1-255); settings: protein: recombinant; tags: N-terminal GST; dsDNA, one strand shown
# T11 sequence: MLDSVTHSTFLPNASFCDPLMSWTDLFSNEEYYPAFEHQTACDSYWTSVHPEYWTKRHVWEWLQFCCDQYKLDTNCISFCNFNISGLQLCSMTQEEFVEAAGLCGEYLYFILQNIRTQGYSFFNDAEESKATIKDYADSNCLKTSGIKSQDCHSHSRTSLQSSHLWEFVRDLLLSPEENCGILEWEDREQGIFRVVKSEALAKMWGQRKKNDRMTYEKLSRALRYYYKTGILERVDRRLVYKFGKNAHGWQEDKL
# Summary of the method: as §1
# [17] = molecular target: T12, ETV3 (Homo sapiens, UniProt P41162-2 1-143); settings: protein: recombinant; tags: N-terminal GST; dsDNA, one strand shown
# T12 sequence: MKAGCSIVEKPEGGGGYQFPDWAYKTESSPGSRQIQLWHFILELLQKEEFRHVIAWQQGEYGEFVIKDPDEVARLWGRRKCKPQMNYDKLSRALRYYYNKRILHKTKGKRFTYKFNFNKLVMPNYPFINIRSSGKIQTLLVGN
# Summary of the method: as §1
# [18] = molecular target: ETV6 (Homo sapiens, UniProt P41212 1-452); settings: protein: recombinant; tags: N-terminal GST; dsDNA, one strand shown
# Summary of the method: as §1
# Sequence of ETV5 (P41161 whole entry): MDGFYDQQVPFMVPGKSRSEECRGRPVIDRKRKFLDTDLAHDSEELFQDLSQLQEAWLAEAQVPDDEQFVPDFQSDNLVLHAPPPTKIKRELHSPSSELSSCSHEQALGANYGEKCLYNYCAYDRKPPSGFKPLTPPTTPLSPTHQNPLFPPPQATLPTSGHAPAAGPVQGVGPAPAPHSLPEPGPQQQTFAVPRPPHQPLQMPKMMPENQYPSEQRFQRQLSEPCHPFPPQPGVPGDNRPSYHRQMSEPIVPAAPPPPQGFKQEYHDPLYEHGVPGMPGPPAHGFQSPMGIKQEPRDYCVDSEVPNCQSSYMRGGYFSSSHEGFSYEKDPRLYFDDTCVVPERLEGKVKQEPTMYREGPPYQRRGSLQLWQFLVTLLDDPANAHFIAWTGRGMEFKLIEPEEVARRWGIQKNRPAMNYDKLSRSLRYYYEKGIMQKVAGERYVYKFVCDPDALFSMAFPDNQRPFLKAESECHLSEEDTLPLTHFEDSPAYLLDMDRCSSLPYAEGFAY
# Sequence of ETV1 (P50549 whole entry): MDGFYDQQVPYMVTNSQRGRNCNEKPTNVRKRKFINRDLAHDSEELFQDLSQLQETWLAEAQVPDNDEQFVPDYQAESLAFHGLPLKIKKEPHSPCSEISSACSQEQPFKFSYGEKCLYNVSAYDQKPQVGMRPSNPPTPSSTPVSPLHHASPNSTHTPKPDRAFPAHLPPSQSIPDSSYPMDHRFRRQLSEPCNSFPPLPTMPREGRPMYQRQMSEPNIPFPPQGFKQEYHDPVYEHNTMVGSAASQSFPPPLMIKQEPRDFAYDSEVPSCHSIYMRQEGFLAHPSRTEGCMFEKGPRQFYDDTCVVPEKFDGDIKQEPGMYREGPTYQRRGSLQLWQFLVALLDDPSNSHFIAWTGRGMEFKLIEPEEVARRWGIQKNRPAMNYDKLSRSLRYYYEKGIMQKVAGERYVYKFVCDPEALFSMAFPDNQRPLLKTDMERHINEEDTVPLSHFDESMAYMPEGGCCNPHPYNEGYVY
# Sequence of HSF1 (Q00613 whole entry): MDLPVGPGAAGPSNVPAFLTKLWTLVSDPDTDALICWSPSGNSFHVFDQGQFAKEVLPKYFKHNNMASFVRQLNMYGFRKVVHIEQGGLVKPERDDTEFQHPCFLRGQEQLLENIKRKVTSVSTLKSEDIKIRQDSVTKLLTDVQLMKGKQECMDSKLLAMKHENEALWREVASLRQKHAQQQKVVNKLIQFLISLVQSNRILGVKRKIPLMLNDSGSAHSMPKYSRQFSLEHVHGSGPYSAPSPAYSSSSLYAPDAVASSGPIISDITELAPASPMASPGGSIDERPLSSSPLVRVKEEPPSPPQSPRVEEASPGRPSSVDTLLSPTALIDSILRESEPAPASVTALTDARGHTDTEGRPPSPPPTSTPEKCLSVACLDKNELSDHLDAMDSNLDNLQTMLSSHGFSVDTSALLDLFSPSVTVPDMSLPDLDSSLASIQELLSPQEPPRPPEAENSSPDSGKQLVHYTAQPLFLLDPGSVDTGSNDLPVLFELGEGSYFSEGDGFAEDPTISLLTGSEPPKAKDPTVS
# Sequence of ETV6 (P41212 whole entry): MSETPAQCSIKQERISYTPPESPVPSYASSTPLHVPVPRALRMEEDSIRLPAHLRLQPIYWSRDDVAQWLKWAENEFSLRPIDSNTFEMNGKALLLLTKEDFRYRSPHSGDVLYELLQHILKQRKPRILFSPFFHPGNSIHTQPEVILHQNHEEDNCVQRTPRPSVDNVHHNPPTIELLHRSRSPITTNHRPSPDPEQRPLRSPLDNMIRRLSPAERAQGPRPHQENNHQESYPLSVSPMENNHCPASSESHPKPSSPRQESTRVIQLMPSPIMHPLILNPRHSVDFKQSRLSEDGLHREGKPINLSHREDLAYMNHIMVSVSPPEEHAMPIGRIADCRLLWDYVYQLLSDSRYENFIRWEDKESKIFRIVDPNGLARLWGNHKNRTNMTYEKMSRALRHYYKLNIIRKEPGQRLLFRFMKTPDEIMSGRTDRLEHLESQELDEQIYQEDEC
# Sequence of CRX (O43186 whole entry): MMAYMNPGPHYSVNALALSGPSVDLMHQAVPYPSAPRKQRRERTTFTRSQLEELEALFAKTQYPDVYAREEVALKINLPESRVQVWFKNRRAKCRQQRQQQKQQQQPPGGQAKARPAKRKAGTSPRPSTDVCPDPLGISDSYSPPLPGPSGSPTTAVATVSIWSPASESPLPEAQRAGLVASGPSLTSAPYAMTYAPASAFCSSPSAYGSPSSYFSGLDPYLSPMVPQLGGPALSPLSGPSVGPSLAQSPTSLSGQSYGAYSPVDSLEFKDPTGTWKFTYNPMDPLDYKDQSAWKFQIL
# Sequence of ELF4 (Q99607 whole entry): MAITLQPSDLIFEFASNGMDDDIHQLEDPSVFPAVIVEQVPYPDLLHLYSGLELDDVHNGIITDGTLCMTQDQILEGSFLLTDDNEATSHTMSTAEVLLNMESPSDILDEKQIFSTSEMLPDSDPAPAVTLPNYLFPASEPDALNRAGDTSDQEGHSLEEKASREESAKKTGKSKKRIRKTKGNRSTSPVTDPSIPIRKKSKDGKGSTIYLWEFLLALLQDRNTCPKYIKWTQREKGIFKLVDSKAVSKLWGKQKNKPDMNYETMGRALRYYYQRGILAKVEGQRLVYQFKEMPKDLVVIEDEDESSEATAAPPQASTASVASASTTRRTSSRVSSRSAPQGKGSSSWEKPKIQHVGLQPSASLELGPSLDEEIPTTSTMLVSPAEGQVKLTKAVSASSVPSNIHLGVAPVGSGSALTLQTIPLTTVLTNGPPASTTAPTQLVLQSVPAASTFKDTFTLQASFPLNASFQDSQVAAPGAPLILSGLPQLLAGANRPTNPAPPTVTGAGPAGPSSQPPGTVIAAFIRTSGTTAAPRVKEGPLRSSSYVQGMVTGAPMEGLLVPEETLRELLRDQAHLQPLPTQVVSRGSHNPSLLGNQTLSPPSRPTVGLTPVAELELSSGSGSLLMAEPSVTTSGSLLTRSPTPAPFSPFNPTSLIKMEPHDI
sequence,measurement,setting,value
TTTATC,binding signal,[1],"1.14 fold enrichment (6-mer frequency, TF over GST control)"
same,binding signal,[2],"1.2 fold enrichment (6-mer frequency, TF over GST control)"
same,binding signal,[3],"1.65 fold enrichment (6-mer frequency, TF over GST control)"
same,binding signal,[4],"1.26 fold enrichment (6-mer frequency, TF over GST control)"
same,binding signal,[5],"1.2 fold enrichment (6-mer frequency, TF over GST control)"
same,binding signal,[6],"1.4 fold enrichment (6-mer frequency, TF over GST control)"
same,binding signal,[7],"1.24 fold enrichment (6-mer frequency, TF over GST control)"
same,binding signal,[8],"1.18 fold enrichment (6-mer frequency, TF over GST control)"
same,binding signal,[9],"2.15 fold enrichment (6-mer frequency, TF over GST control)"
same,binding signal,[10],"1.18 fold enrichment (6-mer frequency, TF over GST control)"
same,binding signal,[11],"1.19 fold enrichment (6-mer frequency, TF over GST control)"
same,binding signal,[12],"1.35 fold enrichment (6-mer frequency, TF over GST control)"
same,binding signal,[13],"1.26 fold enrichment (6-mer frequency, TF over GST control)"
same,binding signal,[14],"1.25 fold enrichment (6-mer frequency, TF over GST control)"
same,binding signal,[15],"1.22 fold enrichment (6-mer frequency, TF over GST control)"
same,binding signal,[16],"1.26 fold enrichment (6-mer frequency, TF over GST control)"
same,binding signal,[17],"1.29 fold enrichment (6-mer frequency, TF over GST control)"
same,binding signal,[18],"1.24 fold enrichment (6-mer frequency, TF over GST control)"
